The source of these data is PMC7819943, “Rice protein-binding microarrays: a tool to detect cis-acting elements near promoter regions in rice”.

Over roughly 68,000 sequences, “fluorescence intensity (a.u.)” has its median near 9,100; the highest 2% begin near 16,000. Shown is part of a subset that was picked to be rich in the highest values.

Chain of OsWRKY34 (Q0JBA9 entry or part of it): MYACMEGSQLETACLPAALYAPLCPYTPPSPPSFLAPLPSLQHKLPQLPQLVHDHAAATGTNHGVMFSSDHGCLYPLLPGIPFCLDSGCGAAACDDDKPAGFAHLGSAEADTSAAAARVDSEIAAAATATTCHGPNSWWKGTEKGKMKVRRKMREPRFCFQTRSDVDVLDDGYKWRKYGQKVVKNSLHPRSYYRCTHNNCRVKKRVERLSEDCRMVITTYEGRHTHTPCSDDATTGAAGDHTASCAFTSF

For the test, the target named is OsWRKY34 (Oryza sativa, UniProt Q0JBA9 1-250). Briefly: protein-binding microarray (RPBM); PBS, 2% BSA, 51.3 ng/ul salmon testes DNA, 50 uM zinc acetate, 200 nM TF, 25 C, 1 h; high values mean tight binding. As to conditions: protein: recombinant; tags: N-terminal polyhistidine and DsRed monomer fusion (pET32a); label: CyDye5-dUTP incorporated in the synthesized complementary strand; 3' TTTTT single-stranded linker to array surface; dsDNA, one strand shown. Summed up:
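Ni–NTA purification followed expression in E. coli BL21-CodonPlus of transcription factors fused N-terminally to a polyhistidine tag and DsRed. At 200 nM in PBS with 2% BSA, salmon testes DNA and 50 µM zinc acetate, the protein was incubated for 1 h at 25 °C with a custom Agilent array that had been primer-extended with Cy5-dUTP and blocked with 2% BSA. After washing, the array was read on an Axon 4000B scanner. The binding signal is per-feature fluorescence intensity in arbitrary units.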
For the sequence “AAAATCTGTCATCGTCGTATCATGCATGTCGAATGTTTTGCGGAGTCACCTAGTGCAG”, the binding signal is 8380 fluorescence intensity (a.u.).

Turning to “AGCTATTTTACATGTTATTTTTTCATTGTTATCGTACTAACGGAGTCACCTAGTGCAG”, the binding signal is 10500 fluorescence intensity (a.u.).

With “CATCCCAAAATATTTGACGTCGTTGACTTTTTTAAAAGTGCGGAGTCACCTAGTGCAG”, the binding signal was 18000 fluorescence intensity (a.u.).

Consider “CACCATCCCAAAATATTTGACGCCGTTGACTTTTTTAAAACGGAGTCACCTAGTGCAG”, for which the binding signal was 14000 fluorescence intensity (a.u.).

For “TCCCTCCATCCCAAAATGTTATCTTTGACGTCGTTGACTTCGGAGTCACCTAGTGCAG”, the binding signal was 10900 fluorescence intensity (a.u.). Then “AGGTGGAGGTGGGGAGGATGCGGGAGAGGGAGGTGATGATCGGAGTCACCTAGTGCAG”, with 14000 fluorescence intensity (a.u.); and “GGAGGTCAGGATTGTTGTGGTGGGGAATTGGAGGGAAATGCGGAGTCACCTAGTGCAG”, with 19600 fluorescence intensity (a.u.); and “GGGTCAGAGGGTAGGTTATTGTTGGGTAGGTGTGGAATTGCGGAGTCACCTAGTGCAG”, with 9800 fluorescence intensity (a.u.).

Take “CGGCCCAGGTGGGAGAGGAGGGGAGGGGAGGGGAGGGATGCGGAGTCACCTAGTGCAG”: the binding signal is 19800 fluorescence intensity (a.u.). To “GGATGAGGAGGAGGGTGTGGAGGAGGAGGAGGAGGAGGTGCGGAGTCACCTAGTGCAG” belongs 11500 fluorescence intensity (a.u.); to “GTTGGAGTTGGAGGAGGTGGTGCCGTGGTGGGGATTGATGCGGAGTCACCTAGTGCAG”, 10500 fluorescence intensity (a.u.); to “AGGGTAAGAGGAGGAGGAGGAGGGGTAGGCGAGGGAGATGCGGAGTCACCTAGTGCAG”, 8490 fluorescence intensity (a.u.). To “GGGTGTGTAAGGGTAGGTGGAGGGGTGGGTGATGCGAGATCGGAGTCACCTAGTGCAG” belongs 20400 fluorescence intensity (a.u.); to “GCGGAGGTGGTGTGGGTGGGTGAGTGAGTGAGGAGTGATGCGGAGTCACCTAGTGCAG”, 17400 fluorescence intensity (a.u.). Consider “GAGAGTAAGGATCAGGAGGAGGTGGAGGAGGAGGAGGATGCGGAGTCACCTAGTGCAG”, for which the binding signal was 8300 fluorescence intensity (a.u.). To “GGGAGGGGCGGCCCAGCGGCAGCGGAGGGGAGGGAGGATGCGGAGTCACCTAGTGCAG” belongs 8640 fluorescence intensity (a.u.). Then “GTAGGAGGAGGAGGAGGAGGTGGTGGTGGTGGTGGTGATGCGGAGTCACCTAGTGCAG”, with 15100 fluorescence intensity (a.u.); and “TTATAACATCTCTAGCTTCCTTTTCTAACCGTTTAACTTTCGGAGTCACCTAGTGCAG”, with 8410 fluorescence intensity (a.u.); and “TTGGTTGTGTGTGTGCCGCCGCGAGCCCGTGACGGCGCCCCGGAGTCACCTAGTGCAG”, with 9390 fluorescence intensity (a.u.). To “AATTTTTATATTGTTGACCTGCAGATCCTTATGTTGGACTCGGAGTCACCTAGTGCAG” belongs 8260 fluorescence intensity (a.u.). As for “AACGTACCACTCCCGTGGGCCGGACCAACACTCCTTCCCACGGAGTCACCTAGTGCAG”, the binding signal is 9510 fluorescence intensity (a.u.). Then “TGCGTGTTGTGTGTGTGGGTGATCTTTGGCGCGCCTCGTCCGGAGTCACCTAGTGCAG”, with 8120 fluorescence intensity (a.u.).

“ATCCCCATTTTTTTCCCAAGTGGTACACTGAAATTTTTTTCGGAGTCACCTAGTGCAG”: the binding signal was 8100 fluorescence intensity (a.u.). On to “TTCCCCACCACCACCAACCCAGACCGGCCGCGGCCTATATCGGAGTCACCTAGTGCAG”, for which the binding signal was 8270 fluorescence intensity (a.u.). Then “TTTATAGATGGGGAAGGGGTGGCAACTAGAGACGCGACGGCGGAGTCACCTAGTGCAG”, with 9070 fluorescence intensity (a.u.). Then “TTCTCCGTGTTAATATCACTTACGTCAAGGACCTATTTGTCGGAGTCACCTAGTGCAG”, with 8750 fluorescence intensity (a.u.); and “CGATGTGATTTAGTGAAAAATTTTAGGGTGGGCTAAACAGCGGAGTCACCTAGTGCAG”, with 11500 fluorescence intensity (a.u.); and “GTGAGGTGGGGTGGTGTGGCTTCTGCTGCTGCTGCTACTGCGGAGTCACCTAGTGCAG”, with 15100 fluorescence intensity (a.u.). Then “TGGAGGTGGGGAGGATGCGGGAGAGGGAGGTGATGATGGGCGGAGTCACCTAGTGCAG”, with 8790 fluorescence intensity (a.u.).

On to “GACTGGGAGGATGAGGGGTGGGTGGGTGTGGCTGCTTCTGCGGAGTCACCTAGTGCAG”, for which the binding signal was 19100 fluorescence intensity (a.u.). To “GGGGTGGGGTGGAGAGGGTGAAGCGGCGACGGTGACGATGCGGAGTCACCTAGTGCAG” belongs 9870 fluorescence intensity (a.u.).

As to “TCGCTGTGAGTGGAGGAGGAGGAGGAAGGGGAGGAGGATGCGGAGTCACCTAGTGCAG”, the binding signal is 8630 fluorescence intensity (a.u.). To “GGCGTGTTGGTGTGCGTGGATTGGGTGGGTGAGGAGGATGCGGAGTCACCTAGTGCAG” belongs 13000 fluorescence intensity (a.u.); to “GTGTGGAGGTGGTGGGGAGTGTGAGGAGAGGGAGGGGATGCGGAGTCACCTAGTGCAG”, 18000 fluorescence intensity (a.u.); to “CGGTGAGGGGTGGACTGGGAGTGCGTGGGTGGGTGTGATGCGGAGTCACCTAGTGCAG”, 13400 fluorescence intensity (a.u.). To “GTGAAGCGATCTGTATTGGTGGAGGGGAGGGGAGGGGATGCGGAGTCACCTAGTGCAG” belongs 24000 fluorescence intensity (a.u.); to “GAGGAGGTGGTGGCGCGGCGTTCTTGGGGCTGGAGAGGGTCGGAGTCACCTAGTGCAG”, 8790 fluorescence intensity (a.u.); to “GGCTTTTTTGTTGGGCTTCTTTTGATCAAAAACGTTGTTTCGGAGTCACCTAGTGCAG”, 12000 fluorescence intensity (a.u.). Then “ATGGGGTATTTAGGATGGGCAATATTTTGGTAGTGAGGAGCGGAGTCACCTAGTGCAG”, with 9430 fluorescence intensity (a.u.); and “ATATTTTCCGCCTACCCTGTACGCACGTTTATATACACAACGGAGTCACCTAGTGCAG”, with 9400 fluorescence intensity (a.u.); and “GGAGGCGGTGGTGTTGGAGTTGGAGGGCGCGTGGAGGTGGCGGAGTCACCTAGTGCAG”, with 12900 fluorescence intensity (a.u.). Regarding “CAGCTATCGTTATTCTGAAGATCCACCAAGCACAATCTTACGGAGTCACCTAGTGCAG”, the binding signal was 8280 fluorescence intensity (a.u.).
